# Whole data set: some 2,900 compounds, median “IRF Lucia reporter activity, fold change vs agonist alone” near 0.9, cut for the highest 2% near 2.8. The sample as a whole holds a higher share of the highest values than the screen did.
# How the values were obtained:
# RAW-Dual [1] = test: IRF Lucia reporter activity, fold change vs agonist alone; cytotoxicity flag (confluency mask): not cytotoxic; higher = enhanced IRF activity
# How it was run: (§1)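 RAW-Dual macrophages were seeded in DMEM at 50,000 cells/well in 384-well plates, given 50 nL of library stock by pin tool, and given a PRR agonist 1 h later. Plates were held at 37 °C, 5% CO2 for 20 hours, after which supernatant was read for IRF by QuantiLuc luminescence and for NF-κB by QuantiBlue absorbance at 620 nm. Reporter activity is expressed as fold change over wells that received agonist alone. A well was called cytotoxic when IncuCyte confluency fell below 70% of agonist controls in both mask sets.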
# RAW-Dual [2] = test: IRF Lucia reporter activity, fold change vs agonist alone; higher = enhanced IRF activity; details: library stock concentration (final ~1000-fold dilution): 10 mM, agonist: MPLA (TLR4) […]
# How it was run: as §1
# RAW-Dual [3] = test: IRF Lucia reporter activity, fold change vs agonist alone; cytotoxicity flag (confluency mask): cytotoxic (confluency <70% of control); higher = enhanced IRF activity
# How it was run: as §1
# [4] = agonist: 3'3'-cGAMP (STING) 10 ug/mL
# [5] = cytotoxicity flag (confluency mask): cytotoxic (confluency <70% of control)
# [6] = cytotoxicity flag (confluency mask): not cytotoxic
smiles,measurement,setting,value
Cc1cc2c(F)c(Oc3ncnn4cc(OCC(C)O)c(C)c34)ccc2[nH]1 (configuration not stated) (library stock concentration (final ~1000-fold dilution): 10 mM),IRF Lucia reporter activity,RAW-Dual [1]; [4],1.01
same,IRF Lucia reporter activity,RAW-Dual [1]; agonist: LPS (TLR4) 0.1 ug/mL,1.75
Cc1cc2c(F)c(Oc3ncnn4cc(OCC(C)OC(=O)C(C)N)c(C)c34)ccc2[nH]1 (configuration not stated),IRF Lucia reporter activity,RAW-Dual [2]; [5],2.88
COc1cc2c(Oc3ccc4[nH]c(C)cc4c3F)ncnc2cc1OCCCN1CCCC1.O=C(O)/C=C\C(=O)O,IRF Lucia reporter activity,RAW-Dual [2]; [5],2.35
Cc1cc2c(F)c(Oc3ncnn4cc(OCC(C)O)c(C)c34)ccc2[nH]1 (configuration not stated),IRF Lucia reporter activity,RAW-Dual [2]; [6],1.93
COc1cc2c(Oc3ccc4[nH]c(C)cc4c3F)ncnc2cc1OCCCN1CCCC1.O=C(O)/C=C\C(=O)O (library stock concentration (final ~1000-fold dilution): 10 mM),IRF Lucia reporter activity,RAW-Dual [3]; [4],0.783
same,IRF Lucia reporter activity,RAW-Dual [3]; agonist: LPS (TLR4) 0.1 ug/mL,1.92
Cc1cc2c(F)c(Oc3ncnn4cc(OCC(C)OC(=O)C(C)N)c(C)c34)ccc2[nH]1 (configuration not stated) (library stock concentration (final ~1000-fold dilution): 10 mM),IRF Lucia reporter activity,RAW-Dual [3]; [4],0.967
same,IRF Lucia reporter activity,RAW-Dual [3]; agonist: LPS (TLR4) 0.1 ug/mL,2.13
COS(=O)(=O)[O-].Cc1cc2c3c([n+](C)c4ccc(F)cc4c3c1)-c1cc(F)ccc1N2C (library stock concentration (final ~1000-fold dilution): 10 mM),IRF Lucia reporter activity,RAW-Dual [1]; [4],1.39
same,IRF Lucia reporter activity,RAW-Dual [1]; agonist: LPS (TLR4) 0.1 ug/mL,1.53
CN1CCN(CCCN2c3ccccc3Sc3ccc(Cl)cc32)CC1.O=C(O)/C=C\C(=O)O.O=C(O)/C=C\C(=O)O (library stock concentration (final ~1000-fold dilution): 10 mM),IRF Lucia reporter activity,RAW-Dual [3]; [4],0.64
same,IRF Lucia reporter activity,RAW-Dual [3]; agonist: LPS (TLR4) 0.1 ug/mL,0.589
CN1CCN(CCCN2c3ccccc3Sc3ccc(Cl)cc32)CC1.O=C(O)/C=C\C(=O)O.O=C(O)/C=C\C(=O)O,IRF Lucia reporter activity,RAW-Dual [2]; [5],0.883
O=C(O)C1OC(Oc2cc3oc(-c4ccccc4)cc(=O)c3c(O)c2O)C(O)C(O)C1O (configuration not stated),IRF Lucia reporter activity,RAW-Dual [2]; [6],1.03
O=C(O)C1OC(Oc2cc3oc(-c4ccccc4)cc(=O)c3c(O)c2O)C(O)C(O)C1O (configuration not stated) (library stock concentration (final ~1000-fold dilution): 10 mM),IRF Lucia reporter activity,RAW-Dual [1]; [4],0.96
same,IRF Lucia reporter activity,RAW-Dual [1]; agonist: LPS (TLR4) 0.1 ug/mL,0.958
CC(C)OC(=O)C(C)NP(=O)(OCC1OC(n2ccc(=O)[nH]c2=O)C(C)(F)C1O)Oc1ccccc1 (configuration not stated) (library stock concentration (final ~1000-fold dilution): 10 mM),IRF Lucia reporter activity,RAW-Dual [1]; [4],1.04
same,IRF Lucia reporter activity,RAW-Dual [1]; agonist: LPS (TLR4) 0.1 ug/mL,0.731
CC(C)OC(=O)C(C)NP(=O)(OCC1OC(n2ccc(=O)[nH]c2=O)C(C)(F)C1O)Oc1ccccc1 (configuration not stated),IRF Lucia reporter activity,RAW-Dual [2]; [6],1.04
COc1cc2nc(N3CCCC3)nc(NCCCCCN3CCCC3)c2cc1OC,IRF Lucia reporter activity,RAW-Dual [2]; [5],0.8
COc1cc2c(NC3CCN(C(C)C)CC3)nc(C3CCCCC3)nc2cc1OCCCN1CCCC1 (library stock concentration (final ~1000-fold dilution): 10 mM),IRF Lucia reporter activity,RAW-Dual [3]; [4],0.154
same,IRF Lucia reporter activity,RAW-Dual [3]; agonist: LPS (TLR4) 0.1 ug/mL,0.0189
COc1cc2c(NC3CCN(C(C)C)CC3)nc(N3CCC(F)(F)CC3)nc2cc1OCCCN1CCCC1,IRF Lucia reporter activity,RAW-Dual [2]; [5],0.652
COc1cc2c(NC3CCN(C(C)C)CC3)nc(N3CCC(F)(F)CC3)nc2cc1OCCCN1CCCC1 (library stock concentration (final ~1000-fold dilution): 10 mM),IRF Lucia reporter activity,RAW-Dual [3]; [4],0.849
same,IRF Lucia reporter activity,RAW-Dual [3]; agonist: LPS (TLR4) 0.1 ug/mL,4.2
COc1cc2nc(N3CCCC3)nc(NCCCCCN3CCCC3)c2cc1OC (library stock concentration (final ~1000-fold dilution): 10 mM),IRF Lucia reporter activity,RAW-Dual [3]; [4],0.313
same,IRF Lucia reporter activity,RAW-Dual [3]; agonist: LPS (TLR4) 0.1 ug/mL,2.54
COc1cc2c(cc1O)CCC1C2CCC2(C)C(O)CCC12 (configuration not stated),IRF Lucia reporter activity,RAW-Dual [2]; [5],1.31
COc1cc2c(cc1O)CCC1C2CCC2(C)C(O)CCC12 (configuration not stated) (library stock concentration (final ~1000-fold dilution): 10 mM),IRF Lucia reporter activity,RAW-Dual [3]; [4],0.205
same,IRF Lucia reporter activity,RAW-Dual [3]; agonist: LPS (TLR4) 0.1 ug/mL,1.03
Cn1c(=O)c(F)c(Nc2ccc(I)cc2F)c2c(=O)n(CC(O)CO)cnc21 (configuration not stated) (library stock concentration (final ~1000-fold dilution): 10 mM),IRF Lucia reporter activity,RAW-Dual [1]; [4],0.517
same,IRF Lucia reporter activity,RAW-Dual [1]; agonist: LPS (TLR4) 0.1 ug/mL,0.819
O=C(NOCC1CC1)c1ccc(F)c(F)c1Nc1ccc(I)cc1Cl (library stock concentration (final ~1000-fold dilution): 10 mM),IRF Lucia reporter activity,RAW-Dual [1]; [4],0.525
same,IRF Lucia reporter activity,RAW-Dual [1]; agonist: LPS (TLR4) 0.1 ug/mL,2.5
O=C(NOCC(O)CO)c1cc(Br)c(F)c(F)c1Nc1ccc(I)cc1F (configuration not stated),IRF Lucia reporter activity,RAW-Dual [2]; [6],2.39
O=C(NOCC(O)CO)c1ccc(F)c(F)c1Nc1ccc(I)cc1F (configuration not stated) (library stock concentration (final ~1000-fold dilution): 10 mM),IRF Lucia reporter activity,RAW-Dual [1]; [4],0.903
same,IRF Lucia reporter activity,RAW-Dual [1]; agonist: LPS (TLR4) 0.1 ug/mL,3.61
O=C(NOCCO)c1ccc2cncn2c1Nc1ccc(I)cc1F (library stock concentration (final ~1000-fold dilution): 10 mM),IRF Lucia reporter activity,RAW-Dual [1]; [4],0.814
same,IRF Lucia reporter activity,RAW-Dual [1]; agonist: LPS (TLR4) 0.1 ug/mL,3.65
Cc1cc(C(=O)NOCCO)c(Nc2ccc(I)cc2F)n(C)c1=O (library stock concentration (final ~1000-fold dilution): 10 mM),IRF Lucia reporter activity,RAW-Dual [1]; [4],0.824
same,IRF Lucia reporter activity,RAW-Dual [1]; agonist: LPS (TLR4) 0.1 ug/mL,2.13
